From PubChem BioAssay AID540362 (National Center for Advancing Translational Sciences (NCATS), 2011)
Inconclusive results are not listed. Activity calls are given as the source filed them. Calls follow the shape of the dose curve; as a rule, active = well fitted cell-killing curve with a large enough effect; inconclusive = small, poorly fitted or top-dose-only effect; inactive = flat fitted curve, though single readings scatter.

Experiment: PC3M Cytotoxicity Assay for Compounds that Inhibit the Perinuclear Compartment
Conditions: PC3M-GFP viability, ATPLite luminescence, 24 h
Description: The perinucleolar compartment (PNC) is a non-membrane-bound nuclear subdomain that is associated with but structurally distinct from the nucleolus. The PNC is a heritable trait, in which the number of PNCs per cell in daughter cells often mimics that of their mother cells. The PNC is heterogeneous in shape, is stable through interphase, disassembles during mitosis, and reassembles in early G1. The PNC is concentrated with newly synthesized RNA polymerase III (pol III) RNAs (MRP RNA, RNAse P H1 RNA, hY RNAs[hY1, 2, 5], Alu RNA, and SRP [7SL] RNA) and RNA binding proteins (nucleolin, PTB, CUG-BP, KSRP, Raver1, Raver2, and Rod). […] Extensive in vitro studies have shown that the PNC is unique to tumor cells and preferentially forms in tumor cells derived from solid tissues. Examination of cancer cell lines from various origins and malignant capacities has shown that PNC prevalence correlates with the malignancy of tumors and has the potential to be developed as a pan-cancer prognostic marker. […] Although the PNC is associated with a DNA locus and a handful of components have been identified, much remains to be investigated regarding the structure and function of the PNC and its mechanistic link to cancer. We have previously shown that PNC prevalence reduction is a valid strategy to identify compounds that can be used to study the structure and function of the PNC. It is necessary, however, to create a screening platform that is able to test a large number of compounds in an automated fashion. Here we report the development and robustness of an automated whole-cell phenotypic image-based screening assay that is capable of identifying such compounds. We conducted a followup assay to measure the effect of the lead candidates on cell health by measuring ATP levels (ATPLite). The highly metastatic PC3M-GFP reporter cell line was used in this study. NIH Chemical Genomics Center [NCGC] NIH Molecular Libraries Probe Centers Network [MLPCN] MLPCN Grant: MH082371-01A2 Assay Submitter (PI): Sui Huang, Northwestern University, Feinberg School of Medicine, Cell and Molecular Biology, Chicago, Illinois.
1. Cells at a density of 75-90% confluency in T175 flasks were harvested using 7 ml TrypLE Express cell dissociation reagent. After dissociation (5 minutes room temperature incubation) 10 ml of complete media was added to the TrypLE/cell suspension. The liquid was transferred to a 50 ml Conical tube and cells were pelleted at 1000 RPM for 5 min. Supernatant was removed and cells were resuspended to a final density of 150-200 cells/ul in complete media. 2. Cells were plated in 5 ul volume (2000 cells/well) into 1536 well White solid bottom plates and allowed to recover and adhere at 37 C in a humidified 5% CO2 incubator for 4 hours. 3. After 4 hour incubation, compound libraries (23 nl of […] in columns 5-48) were transferred to the plates in duplicate using a 1536 well pintool. Camptothecin positive control (59 uM final) was added to column 2 and 1:3 dilutions of camptothecin was added to column 3. DMSO negative controls were present in columns 1 and 4. 4. After a 24 hour incubation in the 37 C incubator, all wells were treated with 3 ul of ATPLite reagent using a multidrop combi dispenser (ThermoFisher). Bubbles that formed during dispensing were removed by spinning the plates for 1 minutre at 1500 RPM on a table top centrifuge. 5. Luminescencent signal was detected on a Viewlux CCD based imager (PerkinElmer) with a clear filter and a 30 second integration time. The PC3M cell line stably expressing the PTB-GFP was provided by Sui Huang of Northwestern University. The media and cell culture reagents were purchased from Invitrogen (Carlsbad, CA), ATPLite came from PerkinElmer.

SMILES | Potency
N=c1c2c(-c3ccccc3)c(-c3ccccc3)n(Cc3ccco3)c2ncn1CCCn1ccnc1 | 25 µM (active)
N=c1c2c(-c3ccccc3)c(-c3ccccc3)n(Cc3ccco3)c2ncn1CCO | 19.9 µM (active)
N=c1c2c(-c3ccccc3)c(-c3ccccc3)n(Cc3ccco3)c2ncn1Cc1ccccc1 | 19.9 µM (active)
CC(C)Cn1cnc2c(c(-c3ccccc3)c(-c3ccccc3)n2Cc2ccco2)c1=N | 19.9 µM (active)
N=c1c2c(-c3ccccc3)c(-c3ccccc3)n(Cc3ccccc3)c2ncn1CCCn1ccnc1 | 19.9 µM (active)
N=c1c2c(-c3ccccc3)c(-c3ccccc3)n(Cc3ccco3)c2ncn1Cc1ccco1 | 19.9 µM (active)
